High-throughput results as filed in PubChem BioAssay.
This is a sample that favours compounds with a hit; in the whole collection about 0.92% have one here.
BLM helicase inh-1 – inhibitors of human Bloom syndrome helicase BLM | Potency, µM (doses to about 56.1 µM), most hits filed as inhibitors | AID 2528 | 0.2% of 350,000 active | recombinant BLM DNA unwinding, fluorescence dequenching; also: nearly all actives have a fitted effect of over 35% in size
L3MBTL1 inh-1 – blocks human L3MBTL1 | Q9Y468 | AlphaScreen L3MBTL1–H3K9me1 peptide binding | Potency, µM (titrated, usually from 57.1 µM), most hits filed as inhibitors | 0.66% of 230,000 active | AID 485360; also: nearly all actives have a fitted effect of over 60% in size
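L3MBTL1 50 nM + b-AHA-H3(1-15)K9me1 75 nM, 30 min RT; compound added, 30 min RT; streptavidin donor/Ni-chelate acceptor beads 10 ug/mL each final, 30 min RT dark; AlphaScreen read.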
RECQ1 inh – RECQ1 (human) helicase inhibition; Potency, µM (titrated, usually from 57.3 µM), hits mostly inhibitors; P46063; 0.54% of 240,000 active; RECQ1 DNA unwinding, red fluorescence kinetic read; also: nearly all actives have a fitted effect of over 30% in size
Target sequence (P46063 whole entry, looked up): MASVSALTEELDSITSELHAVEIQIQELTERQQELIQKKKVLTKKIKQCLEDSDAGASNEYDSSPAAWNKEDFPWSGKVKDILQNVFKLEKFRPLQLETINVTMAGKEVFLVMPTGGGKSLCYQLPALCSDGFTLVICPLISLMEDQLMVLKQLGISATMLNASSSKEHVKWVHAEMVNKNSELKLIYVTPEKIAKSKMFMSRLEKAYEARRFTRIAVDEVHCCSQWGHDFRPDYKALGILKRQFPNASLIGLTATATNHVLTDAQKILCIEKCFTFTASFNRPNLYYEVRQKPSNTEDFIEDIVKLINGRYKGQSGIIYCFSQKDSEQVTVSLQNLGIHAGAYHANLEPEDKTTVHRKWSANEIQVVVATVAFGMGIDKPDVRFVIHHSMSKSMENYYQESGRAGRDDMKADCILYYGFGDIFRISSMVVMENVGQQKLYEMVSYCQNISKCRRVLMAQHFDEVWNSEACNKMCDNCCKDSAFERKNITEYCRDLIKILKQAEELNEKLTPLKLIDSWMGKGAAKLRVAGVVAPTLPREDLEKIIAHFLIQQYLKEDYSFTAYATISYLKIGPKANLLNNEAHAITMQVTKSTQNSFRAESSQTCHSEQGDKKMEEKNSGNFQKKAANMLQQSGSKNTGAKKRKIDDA
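RECQ1T1 50 nM; forked duplex (20 bp + 30-nt ss tails) 200 nM, ATP 2 mM final; pH 8.0, 2 mM MgCl2, 2.5 ug/ml poly(dI-dC); 15 min compound preincubation; discontinuous kinetic read over 2 h at RT.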
WRN helicase inh-1 – inhibitors of human WRN helicase; WRN helicase unwinding, fluorescent forked duplex, kinetic; Potency, µM (series often up to 114 µM), actives largely listed as inhibitors; 0.46% of 360,000 active; AID 651768; also: nearly all actives have a fitted effect of over 55% in size
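Primary qHTS, 1536-well format. 20 nM WRN + compound, 15 min RT; start with 100 nM forked fluorophore/quencher duplex, 2 mM ATP (final); kinetic read ex 525/em 598 nm.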
APE1 inh – blocks human APE1 abasic DNA cleavage; P27695; recombinant APE1, TAMRA/BHQ-2 abasic DNA cleavage fluorescence; Potency, µM (doses to about 65.8 µM), actives largely listed as inhibitors; 0.35% of 350,000 active; AID 2517; also: nearly all actives have a fitted effect of over 55% in size
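APE1 at 0.75 nM final was preincubated with compound 15 min at room temperature, then 50 nM double-stranded THF abasic-site substrate (5'-TAMRA/3'-BHQ-2) was added. Fluorescence (ex 525/em 598 nm) was read kinetically; third-minus-first read gave activity.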
L3MBTL1 inh-2 – validation of human L3MBTL1 methyl-lysine binding inhibitors | Potency, µM, hits mostly inhibitors | AID 540279 | 91% of 500 active | L3MBTL1 methyl-lysine binding inhibition, biochemical qHTS | shares compounds with L3MBTL1 inh-1; also: nearly all actives have a fitted effect of over 70% in size
L3MBTL1 ctr – interferes with AlphaScreen signal in L3MBTL1 counterscreen | shares compounds with L3MBTL1 inh-1 | AlphaScreen counterscreen, signal inhibition | Potency, µM (doses to about 57.1 µM), actives largely listed as inhibitors | 500 tested, under 10 active | AID 602224
WRN helicase inh-2 – WRN helicase inhibition, cherry-pick retest; AID 720497; Potency, µM (titrated, usually from 57.1 µM), hits mostly inhibitors; shares compounds with WRN helicase inh-1; 63% of 610 active; WRN helicase DNA unwinding, fluorescence kinetic; also: nearly all actives have a fitted effect of over 65% in size
TO DNA binding – DNA binding via thiazole orange displacement. shares compounds with WRN helicase inh-1. thiazole orange DNA binding displacement, fluorescence. Potency, µM (titrated, usually from 57.1 µM), hits mostly inhibitors. 10% of 610 active;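 also: drop in dye fluorescence marks compound binding to DNA; nearly all actives have a fitted effect of over 60% in size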
BLM helicase inh-2 – BLM helicase inhibition, WRN selectivity check | shares compounds with WRN helicase inh-1 | Recombinant BLM helicase DNA unwinding, red fluorescence | Potency, µM (highest dose often 57.1 µM), hits mostly inhibitors | 60% of 610 active; also: nearly all actives have a fitted effect of over 60% in size
Numbers stand for hits; – = inactive; ? = inconclusive; · = no result shown. Calls follow the shape of the dose curve; as a rule, active = well fitted curve in the direction sought with a large enough effect; inconclusive = small, poorly fitted or top-dose-only effect, or another doubt; inactive = no such curve, though single readings can be large; an effect the other way counts as inactive or inconclusive.

SMILES	BLM helicase inh-1	L3MBTL1 inh-1	RECQ1 inh	WRN helicase inh-1	APE1 inh	WRN helicase inh-2	TO DNA binding	BLM helicase inh-2	others
O=C1NC(=O)N(Cc2ccc(F)cc2)C(=O)/C1=C\C=C\c1ccco1	?	·	28.2µM	35.5µM	?	7.64µM	–	4.29µM
CCC1CN2CCC1CC2C(O)c1ccnc2ccccc12 (stereo not drawn)	–	·	–	·	–	·	·	·
O=C1NC(=O)C(=Cc2ccccc2[N+](=O)[O-])C(=O)N1	·	·	·	39.8µM	·	–	–	–
N/C(=N\N=C/c1ccc(-c2ccc(O)c(C(=O)O)c2)o1)N[N+](=O)[O-]	–	11.2µM	12.6µM	25.1µM	7.94µM	7.64µM	?	6.81µM
CC(C)[C@H](NC(=O)[C@H](CC(=O)O)NC(=O)[C@H](Cc1ccccc1)NC(=O)[C@@H](C)NC(=O)[C@@H](N)Cc1ccc(O)cc1)C(=O)N[C@H](C(=O)NCC(N)=O)C(C)C	–	·	–	·	–	·	·	·
Cc1cc(/C=C2\C(=O)NC(=S)N(C)C2=O)c(C)n1C1CCCCC1	–	–	–	–	–	·	·	·
CC(Cc1ccc(OCC(=O)O)cc1)NCC(O)c1cccc(Cl)c1 (stereo not drawn)	·	·	–	·	?	·	·	·
CN1C(=O)/C(=C\c2ccc(Br)s2)C(=O)NC1=S	–	–	·	17.8µM	–	?	–	?
Cc1cc(/C=C2\C(=O)NC(=O)N(c3ccccc3F)C2=O)c(C)n1-c1cc(C(=O)O)cc(C(=O)O)c1	–	·	·	39.8µM	10.6µM	?	–	–
CC(C)C[C@H](NC(=O)[C@H](Cc1ccccc1)NC(=O)CNC(=O)[C@@H](COC(C)(C)C)NC(=O)[C@@H](N)Cc1ccc(O)cc1)C(=O)N[C@H](C(=O)O)[C@@H](C)OC(C)(C)C	–	·	–	·	–	·	·	·
CC(Cc1ccc(O)cc1)NCC(O)c1ccc(O)c(O)c1 (stereo not drawn)	·	·	·	25.1µM	·	13.6µM	–	6.07µM
C=CCN1C(=O)NC(=O)/C(=C/c2cccn2C)C1=O	–	–	–	–	–	·	·	·
CN(C)C(=O)Nc1cccc(C(F)(F)F)c1	·	·	–	·	–	·	·	·
COc1cccc2c1C(=O)c1c(O)c3c(c(O)c1C2=O)CC(O)(C(C)=NO)CC3OC1CC(N)C(O)C(C)O1 (stereo not drawn)	·	·	·	2.67µM	·	21.5µM	–	21.5µM
C=CCc1cc(C=C2C(=O)N(C)C(=O)N(C)C2=O)cc(OCC)c1OCc1ccccc1	–	–	–	44.7µM	?	–	–	?
Cc1cc(C)cc(OP(=O)(Oc2cc(C)cc(C)c2)Oc2cc(C)cc(C)c2)c1	·	·	–	·	–	·	·	·
CCCCN1C(=O)/C(=C\c2ccco2)C(=O)N(CCc2ccccc2)C1=O	?	?	31.6µM	31.6µM	?	?	–	21.5µM
Cc1c(O)c(O)cc2c1CC=C1[C@]3(C)CC[C@]4(C)CC[C@@](C)(C(=O)O)CC4[C@]3(C)CC[C@]12C (stereo partly drawn)	–	·	–	·	–	·	·	·
O=C1C(=Cc2cn(-c3ccccc3)nc2-c2ccc(OCc3ccc(Cl)cc3)cc2)SC(=S)N1CCS(=O)(=O)O	·	·	·	14.1µM	·	10.8µM	?	3.83µM
c1ccc(OP(Oc2ccccc2)Oc2ccccc2)cc1	·	·	–	·	–	·	·	·
CCN1C[C@@]2(COC)CCC(OC)[C@]34C5C[C@]6(O)[C@@H](OC)C[C@](OC(C)=O)(C([C@H](OC)C23)[C@H]14)C5[C@H]6OC(=O)c1ccc(OC)cc1 (stereo partly drawn)	–	·	–	·	–	·	·	·
COC(C)(C)C	·	·	–	·	–	·	·	·
C/C=C/C=O	·	·	–	·	–	·	·	·
Cn1cccc1/C=C1\C(=O)NC(=O)N(Cc2ccccc2)C1=O	–	·	?	?	–	?	–	?
CCCC[N+](=O)[O-]	·	·	–	·	–	·	·	·
SMILES	BLM helicase inh-1	L3MBTL1 inh-1	RECQ1 inh	WRN helicase inh-1	APE1 inh	WRN helicase inh-2	TO DNA binding	BLM helicase inh-2	others
CCCCN1C(=O)/C(=C/c2ccc(N(C)C)cc2)C(=O)N(Cc2ccco2)C1=O	?	?	28.2µM	28.2µM	?	?	–	21.5µM
CC1=C(O)C(=O)C=C2C1=CC=C1C2(C)CCC2(C)C3CC(C)(C(=O)O)CCC3(C)CCC12C (stereo not drawn)	·	·	·	25.1µM	·	?	–	21.5µM
CCOP(=S)(OCC)O/N=C(\C#N)c1ccccc1Cl	–	·	–	·	–	·	·	·
O=C1NC(=S)NC(=O)C1=Cc1cccc2cc3ccccc3cc12	–	–	–	?	–	?	–	?
O=C(O)Cn1cc(/C=C2\C(=O)NC(=O)N(c3ccc(Br)cc3)C2=O)c2ccccc21	–	·	·	?	–	–	–	17.1µM
COc1ccc(N2C(=O)NC(=O)/C(=C\c3ccccc3[N+](=O)[O-])C2=O)cc1	–	–	–	?	–	·	·	·
CCN(CC)c1ccc(/C=C2/C(=O)NC(=O)N(CC3CCCO3)C2=O)cc1 (stereo not drawn)	–	?	–	–	–	·	·	·
Cn1cccc1/C=C1/C(=O)NC(=O)N(Cc2ccccc2)C1=O	–	–	–	?	–	·	·	·
C=CCN1C(=O)NC(=O)/C(=C/c2ccoc2)C1=O	–	22.4µM	–	50.1µM	–	·	·	·	L3MBTL1 inh-2=16.8;L3MBTL1 ctr=–
Fc1ccc(C(OCCN2CCN(C/C=C/c3ccccc3)CC2)c2ccc(F)cc2)cc1	·	·	–	·	–	·	·	·
Cc1cccc(C)c1N	·	·	–	·	–	·	·	·
CCOC(=O)CC(SP(=O)(OC)OC)C(=O)OCC (stereo not drawn)	·	·	–	·	–	·	·	·
c1ccc(C2CO2)cc1 (stereo not drawn)	·	·	–	·	–	·	·	·
N#Cc1c(-c2csc(-c3no[n+]([O-])c3C#N)c2)no[n+]1[O-]	·	·	·	·	·	?	–	?
Cc1cc(C=C2C(=O)NC(=S)NC2=O)c(C)n1-c1ccc2c(c1)OCO2	–	22.4µM	–	?	–	·	·	·	L3MBTL1 inh-2=21.2;L3MBTL1 ctr=–
O=C(Nc1ccc2oc(-c3cccnc3)nc2c1)c1ccc(-c2cccc(Cl)c2)o1	?	·	·	·	·	19.2µM	–	6.81µM
CCN(CC)c1ccc(/C=C2\C(=O)NC(=O)N(Cc3ccco3)C2=O)cc1	–	–	?	28.2µM	?	?	–	?
CCOc1ccccc1OCCCCN1CCCC1	–	28.2µM	–	–	–	·	·	·	L3MBTL1 inh-2=?;L3MBTL1 ctr=?
O=C1NC(=O)N(c2ccccc2)C(=O)/C1=C\c1ccc([N+](=O)[O-])s1	–	·	?	28.2µM	?	?	–	17.1µM
